# Only some compounds are listed: those with a hit (about 2.3% of all), similar ones and a draw of the others.
# Mcl-1 Bim block – inhibitors of Bim-Mcl-1 interaction, human. Q07820. Bead-based flow cytometry, Bim peptide-Mcl-1 binding. inhibition, % at 10 µM. 190,000 compounds, 0.1% hits. AID 1009; in the data active = inhibition above about 40%;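 note: 0% = no compound tracer wells and 100% = peptide blocker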
# Mcl1-Bid inh – disrupts binding of human Mcl-1 to Bid peptide; Q07820; TR-FRET Mcl-1/Bid-Dy647 peptide binding, 1536-well; 220,000 compounds, 0.97% hits; inhibition, % at 21.7 µM; AID 1021;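 active = compounds that cut the binding signal by more than half at the single screening dose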;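 note: His-tagged Mcl-1 with europium anti-His antibody binding Bid BH3 peptide; 0% = Mcl-1 plus peptide wells and 100% = peptide-only wells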
# MCL1-BIM inh – disrupts human MCL1 binding to BIM-BH3 peptide; Q07820; GST-MCL1 / FITC-Bim-BH3 fluorescence polarization; inhibition, % at 10.9 µM; 320,000 compounds, 0.68% hits; AID 2057;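 active = inhibition above the mean inhibition of all tested compounds plus 3 SD, set per campaign, cut at about 40% in these data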;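 note: 0% = DMSO wells and 100% = unlabeled Bim-BH3 peptide control; higher means more loss of mP so more displacement of Bim peptide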
# Mcl1 Noxa PPI – disrupts binding of human Mcl-1 to Noxa peptide; inhibition, % at 21.7 µM; AID 1022; 220,000 compounds, 1.5% hits; Q07820; TR-FRET Mcl-1/Noxa peptide binding, 2 h;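 active = compounds that cut the protein-peptide binding signal by more than 50% relative to plate controls in a single-dose test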;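 note: His-tagged Mcl-1 with rhodamine Noxa BH3 peptide and terbium anti-His antibody; 0% = Mcl-1 plus Noxa peptide wells and 100% = peptide-only wells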
# BCLXL inh – blocks human Bcl-xL binding to Bim BH3 peptide. Q07817. GST-Bcl-xL / FITC-Bim BH3 peptide fluorescence polarization. inhibition, % at 10.9 µM. 320,000 compounds, 0.7% hits. AID 2129;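 active = inhibition above the mean of all tested compounds plus 3 SD, cutoff set per campaign, cut at about 30% in these data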;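 note: 0% = DMSO wells and 100% = unlabeled Bim-BH3 peptide competitor; inhibitors lower millipolarization by displacing the labeled peptide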
# GLD-1 TGE inh – GLD-1-TGE RNA interaction inhibition (C. elegans); Q17339; purified GLD-1 + fluorescein TGE RNA, fluorescence polarization; inhibition, % at 5.96 µM; 320,000 compounds, 0.44% hits;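 active = percent inhibition above a per-plate cutoff, the plate mean of test compounds plus 3 SD, cut at about 30% in these data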;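 note: 0% = DMSO wells with GLD-1 and probe and 100% = wells lacking GLD-1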
# Target sequence (Q17339 whole entry, looked up): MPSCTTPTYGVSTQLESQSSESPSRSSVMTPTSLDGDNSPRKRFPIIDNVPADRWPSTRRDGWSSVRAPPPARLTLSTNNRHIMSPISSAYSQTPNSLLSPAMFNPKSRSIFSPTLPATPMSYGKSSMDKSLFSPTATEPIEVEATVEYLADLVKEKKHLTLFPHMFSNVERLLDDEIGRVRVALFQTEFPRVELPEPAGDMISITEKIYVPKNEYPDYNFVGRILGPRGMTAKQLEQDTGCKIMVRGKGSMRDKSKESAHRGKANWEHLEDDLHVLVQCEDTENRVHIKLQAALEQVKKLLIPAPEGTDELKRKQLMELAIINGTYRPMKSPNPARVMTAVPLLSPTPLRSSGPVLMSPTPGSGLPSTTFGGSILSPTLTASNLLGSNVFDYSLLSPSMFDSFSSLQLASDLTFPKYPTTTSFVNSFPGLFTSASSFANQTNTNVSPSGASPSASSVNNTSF
# * hit, by the source's call; i = inactive; · = no result shown.
SMILES,Mcl-1 Bim block,Mcl1-Bid inh,MCL1-BIM inh,Mcl1 Noxa PPI,BCLXL inh,GLD-1 TGE inh
CC1=CC(C#N)(C#N)C(C#N)(C#N)C(c2ccccc2)N1 (centres undefined),-2,-27,151*,19,145*,119*
COCCN1CC(C(=O)NCc2ccccc2-n2ccnc2C)CCC1=O (centres undefined),·,·,3,·,-4,1
CC(=O)N[C@H]1[C@H](OC2CCCCC2)O[C@H](COC(C)=O)[C@@H](OC(C)=O)[C@@H]1OC(C)=O,·,·,15,·,3,1
Nc1ccccc1NC(=O)c1ccccc1,-3,-25,0,3,-2,0
CCNc1nc(NCC)nc(C(=O)NN)n1,-13,-18,0,75*,0,2
CCOc1ccc(-c2nnc(-c3ccccc3)o2)cc1,0,-13,2,1,2,5
c1ccc2nc3ccccc3nc2c1,0,86*,1,38,2,0
CCN1CCC(NCCc2ccc(F)cc2)CC1,·,·,10,·,2,-3
COc1cc(/C=N/Nc2nc3ccccc3s2)cc([N+](=O)[O-])c1O,·,13,17,32,34*,-5
CCS(=O)(=O)N1CCN(C2CCC(c3ccccc3)CC2)CC1 (centres undefined),0,54*,10,10,5,2
Cc1cccc(Nc2cc(C)c3c(O)cccc3n2)c1C,0,-5,1,53*,3,4
O=C(/C=C/c1ccc(O)cc1)c1ccccc1,·,-28,-2,-7,1,-11
NC(=O)COC(=O)C1c2ccccc2Oc2ccccc21,·,·,2,·,7,0
O=C(c1ccc(S(=O)(=O)NCc2ccco2)cc1)N1CCN(Cc2ccc3c(c2)OCO3)CC1,1,6,-1,-18,-3,-6
O=C(Cc1ccccc1)Nc1cccc(C(=O)O)c1O,-2,12,-1,6,3,-4
COCC(=O)Nc1ccc(N(C)C)cc1,0,-47,5,25,7,9
CCOc1ccc(-n2c(SCC(=O)Nc3ccc(CC)cc3)nc3n[nH]c(C)c3c2=N)cc1,2,59*,0,59*,3,7
O=C1NC(=Nc2ccccc2)S/C1=C\C=C\c1ccco1,-6,42,-16,112*,1,-11
Cc1c(N/C=C(\Cl)C(=O)C(F)(F)F)c(=O)n(-c2ccccc2)n1C,0,-25,-6,2,-3,-2
Cc1ccc(-c2nnc(SCC(=O)N/N=C/c3ccc(C(=O)O)cc3)n2C2CCCCC2)cc1,·,·,3,·,4,1
CC1(C)CC(NC(=O)COc2ccc([N+](=O)[O-])cc2)CC(C)(C)N1,68*,-12,6,22,4,2
Oc1ccc(N2CCN(c3ncnc4sc5c(c34)CCC5)CC2)cc1,1,-8,33,74*,25,3
Cc1nc(NC(=O)c2ccccc2)sc1-c1csc(NCc2ccco2)n1,-2,-12,-12,61*,-9,-1
COc1ccc(C(=O)NC2CCCc3c2cnn3-c2ccccc2F)cc1OC (centres undefined),·,·,1,·,3,0
Cc1ccc(-n2[nH]c(C)c(C=Nc3ccc4[nH]c(=O)[nH]c4c3)c2=O)cc1,2,10,28,62*,17,8
SMILES,Mcl-1 Bim block,Mcl1-Bid inh,MCL1-BIM inh,Mcl1 Noxa PPI,BCLXL inh,GLD-1 TGE inh
Cc1cc(/C=N/NC(=O)COc2cccc3cccnc23)c(C)n1-c1ccc(O)cc1,-1,-10,9,72*,3,-1
O=S(=O)(Nc1cc2nc3ccccc3nc2n1Cc1ccccc1)c1ccc(Cl)cc1,-19,-15,18,29,30,40*
COc1ccc(N2CCC(CNC(=S)Nc3c(C)cc(C)cc3C)C2)cc1 (centres undefined),·,-80,10,5,11,-4
Cc1cc(NC(=O)c2cccs2)ncc1NC(=O)C(C)(C)C,·,·,-2,·,-3,-2
CCCOc1ccc(/C=c2\sc3nc(-c4ccco4)nn3c2=O)cc1OCC,-4,-12,17,12,3,3
COc1ccc(CNC(=O)Cc2cccs2)cc1,·,·,2,·,5,3
CC(=O)c1cc(C#N)c(NCCCN(C)C)nc1C,3,56*,2,3,2,2
COc1cc2c(cc1NC(=S)NC(=O)/C=C/c1ccc(OC)c(OC)c1)oc1ccccc12,1,62*,·,47,·,·
